# Hit rate of the full screen: of about 310,000 compounds, about 14,000 (4.5%) showed an effect of 50% or more. Effects have a minus sign here. The sample as a whole holds a higher share of strong results than the screen did.
# Biological target: human ether-à-go-go-related gene (hERG) potassium channel (human, UniProt Q12809)
# Assay: primary screen, population patch clamp on CHO cells stably expressing hERG; higher = less effect of the substance
# 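Note: peak tail current of the secondary pulse compared with the same well before compound.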
# Sequence of human ether-à-go-go-related gene (hERG) potassium channel (Q12809 whole entry, looked up): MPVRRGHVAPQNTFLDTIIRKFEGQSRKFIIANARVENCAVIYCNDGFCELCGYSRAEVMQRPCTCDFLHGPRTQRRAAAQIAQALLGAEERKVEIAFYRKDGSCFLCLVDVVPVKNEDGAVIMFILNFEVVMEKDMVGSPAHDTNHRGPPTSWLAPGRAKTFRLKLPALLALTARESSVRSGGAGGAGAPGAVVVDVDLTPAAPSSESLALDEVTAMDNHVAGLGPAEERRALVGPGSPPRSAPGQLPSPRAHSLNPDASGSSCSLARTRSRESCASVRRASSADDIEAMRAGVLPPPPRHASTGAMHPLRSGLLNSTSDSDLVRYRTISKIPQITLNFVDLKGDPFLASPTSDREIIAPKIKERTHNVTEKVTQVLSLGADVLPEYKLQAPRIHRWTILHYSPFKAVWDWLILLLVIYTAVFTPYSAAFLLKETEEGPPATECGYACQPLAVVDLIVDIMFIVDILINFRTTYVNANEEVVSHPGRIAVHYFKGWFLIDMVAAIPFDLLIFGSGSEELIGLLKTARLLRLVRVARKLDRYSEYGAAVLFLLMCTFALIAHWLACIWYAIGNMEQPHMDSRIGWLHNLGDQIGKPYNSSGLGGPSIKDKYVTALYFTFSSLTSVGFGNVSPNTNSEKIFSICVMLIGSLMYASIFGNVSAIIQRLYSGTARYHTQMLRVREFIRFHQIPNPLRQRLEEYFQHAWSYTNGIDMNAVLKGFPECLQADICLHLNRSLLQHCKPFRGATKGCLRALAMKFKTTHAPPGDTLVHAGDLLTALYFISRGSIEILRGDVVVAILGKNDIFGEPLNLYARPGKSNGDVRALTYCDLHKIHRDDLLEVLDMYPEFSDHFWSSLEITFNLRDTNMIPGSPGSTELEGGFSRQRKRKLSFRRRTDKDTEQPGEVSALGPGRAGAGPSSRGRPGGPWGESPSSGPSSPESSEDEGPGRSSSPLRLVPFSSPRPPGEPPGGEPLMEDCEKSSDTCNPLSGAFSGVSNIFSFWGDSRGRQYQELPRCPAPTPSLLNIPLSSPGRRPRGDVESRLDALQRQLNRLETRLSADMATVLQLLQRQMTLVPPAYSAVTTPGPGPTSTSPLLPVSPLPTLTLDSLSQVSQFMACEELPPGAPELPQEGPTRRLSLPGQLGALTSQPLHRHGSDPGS
row,Structure (SMILES),"hERG current change (%, negative = inhibition) at 10uM"
1,O=C(CN1CCN(S(=O)(=O)c2ccc(Cl)cc2)CC1)Nc1ccc2c(c1)OCCO2,-5.94%
2,CCNC(=S)N1CCC(NC(=O)c2ccco2)CC1,6.16%
3,O=C(c1cccs1)N1CCN(c2nc3ccccc3s2)CC1,0.757%
4,CCc1ccc2nc(Nc3nc(COC)cc(=O)[nH]3)nc(C)c2c1,-73.3%
5,Cc1cc(C)cc(NC(=S)N2CCN(c3ncccn3)CC2)c1,13%
6,O=C(COC(=O)c1cccc(OC(F)F)c1)NC(=O)NC1CCCCC1,11.1%
7,CNC(=O)COC(=O)CCC(=O)c1ccc(Cl)cc1,7.45%
8,CCN(C(=O)COC(=O)c1cc(-c2cccc3ccccc23)nc2ccccc12)C1CCS(=O)(=O)C1 (stereo not shown),-6.23%
9,CCN(CC)c1nc(-c2ccccc2)nc2ccccc12.Cl,-32.5%
10,Cc1ccc(CN(C)C(=O)C2CCC(=O)N(C3CCCCCC3)C2)cc1 (stereo not shown),7.71%
11,O=C(Nc1cc(Cl)ccc1Oc1ccccc1)c1ccccc1F,-4.45%
12,COC(=O)c1sccc1NC(=O)c1ccccc1F,15.3%
13,CC(=O)N1N=C(c2cccc(NS(C)(=O)=O)c2)CC1c1ccc2c(c1)OCO2 (stereo not shown),-59.2%
14,O=C(O)c1ccccc1OC(C(=O)Nc1cc(Cl)cc(Cl)c1)c1ccccc1 (stereo not shown),13.5%
15,Cc1cc(-c2nn(-c3ccccc3F)cc2CN2CCCC(CO)C2)c(C)s1 (stereo not shown),-7.33%
16,O=C(N/N=C/c1coc2ccccc2c1=O)c1ccccc1,10.6%
17,CN(C)CCCN(C(=O)c1ccc(S(=O)(=O)N2CCc3ccccc32)cc1)c1nc2c(Cl)cccc2s1.Cl,-27.6%
18,COCCOC(=O)c1c(C)oc2ccc(NS(=O)(=O)c3cccs3)cc12,-51.4%
19,NS(=O)(=O)c1ccc(CCNC(=O)Nc2ccc(Cl)cc2)cc1,-9.65%
20,Cc1cc(=O)n2nc(N3CCC(C(=O)NCc4ccco4)CC3)sc2n1,17.9%

row,Structure (SMILES),"hERG current change (%, negative = inhibition) at 10uM"
1,COCCNCC(=O)NC12CC3CC(CC(C3)C1)C2,8.91%
2,CC(=O)N1CCN(CC(=O)Nc2cccc(S(=O)(=O)N3CCCCCC3)c2)CC1,-23.3%
3,c1ccc(CN2CCC(Nc3ncnc4sccc34)CC2)cc1,-66.9%
4,CCCCn1c(O)c(C(CC)=NCCN2CCCCC2)c(=O)[nH]c1=O,-53.6%
5,Cn1c(=O)c2c(nc(N3CCOCC3)n2CCSc2ncccn2)n(C)c1=O,0.639%
6,Clc1cccc(OCCCN2CCCC2)c1Cl,-55.5%
7,Cn1nc(C(=O)NCCCN2CCCCC2)c2c1-c1ccccc1SC2,-66%
8,OC(CNCCc1ccc(C(F)(F)F)cc1)COc1ccc2ccccc2c1 (stereo not shown),-46.5%
9,O=C(CSc1ccccc1C(=O)NCc1ccccc1)NC1CCCCCCC1,-8.1%
10,Cc1nc(S/C(=C/c2ccc(-c3ccc(C(=O)O)cc3)o2)C(=O)O)n[nH]1,-11.4%
11,CCN(CC)CCN1C(=O)c2ccccc2NC1c1ccc(N(C)C)cc1 (stereo not shown),-46.6%
12,CCOC(=O)c1c(C)[nH]c(C(=O)N/N=C/c2ccc(OC)c(OC)c2)c1C,12.7%
13,COc1ccc(/C=C/C(=O)OCC(=O)Nc2cc(S(=O)(=O)N(C)C)ccc2Cl)cc1,28.4%
14,CN(Cc1ccccc1)C(=S)NC(=O)c1cccs1,8.32%
15,O=C(Nc1ccccc1OC(F)F)C1CCCN1C(=O)c1cccs1 (stereo not shown),1.98%
16,O=C(Nc1nsc(-c2ccccc2)n1)c1ccc(F)cc1,-24.6%
17,COCCC1CCCCN1C(=O)c1cccc(OC2CCN(C3CCCC3)CC2)c1 (stereo not shown),17.6%
18,Cc1ccc(-c2nnc(SCC(N)=O)nc2-c2ccc(C)cc2)cc1,-24.2%
19,CCn1cc(CN2CCC(C(=O)Nc3ccc(Oc4ccccc4F)cc3)CC2)c(C)n1,-72.9%
20,COc1ccc(CNCCc2ccc(Cl)cc2)cc1OCc1ccccc1,-75.6%

row,Structure (SMILES),"hERG current change (%, negative = inhibition) at 10uM"
1,CC[C@@H](C)C(NC(=O)OC(C)(C)C)c1cn([C@@H](Cc2cc3ccccc3[nH]2)C(=O)N2CCN(C(=O)OC(C)(C)C)CC2)nn1 (stereo partly shown),-13.4%
2,O=C(c1cccnc1)N1CCN(c2c(Cl)cccc2[N+](=O)[O-])CC1,-46%
3,COc1ccc(CNS(=O)(=O)c2cc(-c3cc(C)no3)ccc2C(C)C)cc1,-14.9%
4,Cc1sc2ncnc(N3CCC(C(=O)Nc4ccc(Cl)c(Cl)c4)CC3)c2c1C,-7.26%
5,COC(=O)c1ccc(N2CCOCC2)c(NC(=O)c2cccs2)c1,-5.27%
6,CCC1(CCc2ccncc2)C(=O)NC(=O)NC1=O,-4.69%
7,O=C(c1ccc(F)cc1)N1CCC(N2CCCCCC2)CC1,-26%
8,CC(=O)Nc1ccc(NC(=O)c2cc([N+](=O)[O-])cc([N+](=O)[O-])c2)cc1,22.5%
9,CCCN(CCC)CCCNC(=O)c1cc2cc3ccc(Cl)cc3nc2o1,-61%
10,CSc1ccccc1OCc1cc(C(=O)N2CCC(c3ccncc3)CC2)no1,-58.5%
11,Nc1cc([N+](=O)[O-])ccc1O,6.95%
12,Cl.O=C(OCCN1CCOCC1)c1cccs1,6.58%
13,CC(C)c1cc(C(=O)O)n[nH]1,20.3%
14,CCC(CC)C(=O)Nc1cccc(C(=O)Nc2ccc(S(N)(=O)=O)cc2)c1,10.8%
15,Cc1nn(C)cc1/C=N/NC(=O)Cn1nccc1C,-1.28%
16,OC1(c2ccccn2)COc2ccccc2O1 (stereo not shown),-10.5%
17,Cc1ccc(-c2cc(C(=O)NCCCn3ccnc3)c3ccccc3n2)s1,-70.9%
18,COc1ccc(-c2nnc(NC(=O)c3ccc(S(=O)(=O)N(C)CC4CCCO4)cc3)o2)c(OC)c1 (stereo not shown),10.3%

# — PMC4336329 (PLoS ONE, 2015)
